Assay outcomes: PubChem, several laboratories
In the library only some 1.3% were active in any assay of this set; here they are far more common.
Rpn11 block – inhibitors of human proteasome Rpn11; human 26S proteasome, Ub4-pepOG fluorescence polarization; 20S core pre-blocked with epoxomicin; calls only at 20 µM; hit rate 0.59% among 360,000; AID 588493;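 active = inhibition at 20 µM, scaled to each plate's controls, above about 33%, limit read from the data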
Target sequence (O00487 whole entry, looked up): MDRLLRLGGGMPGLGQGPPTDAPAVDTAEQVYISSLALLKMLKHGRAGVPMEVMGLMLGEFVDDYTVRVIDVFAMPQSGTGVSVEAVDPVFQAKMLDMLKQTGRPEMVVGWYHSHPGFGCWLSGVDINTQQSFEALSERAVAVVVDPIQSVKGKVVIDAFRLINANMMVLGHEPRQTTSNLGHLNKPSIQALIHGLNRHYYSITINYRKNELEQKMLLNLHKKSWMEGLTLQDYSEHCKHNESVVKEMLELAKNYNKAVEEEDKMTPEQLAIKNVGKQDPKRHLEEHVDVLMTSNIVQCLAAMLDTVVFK
Neddylation inh – inhibitors of human cullin neddylation. hit rate 0.58% among 360,000. inhibition, % at 25 µM. AID 651699. TR-FRET cullin neddylation, biochemical; in the data active = inhibition above about 36%
PKA-R2B act – activators of human PKA-R2B complex. activation, % at 11.4 µM. AID 504700. P22694+P31323. PKA-R2B holoenzyme dissociation, Cy5-IP20 fluorescence polarization; R2B truncated from residue 108, S112A mutant; 0% DMSO only, 100% 113 µM cGMP. hit rate 0.079% among 340,000;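 active = activation above a cutoff set at the mean over all compounds plus 3 SD, cut at about 18% in these data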;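 also: higher means more holoenzyme dissociation and a rise in polarization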
PKA-R1A act – activates the PKA-R1A holoenzyme complex. PKA-R1A dissociation, Cy5-IP20 fluorescence polarization; scaled: DMSO 0%, 113 µM cGMP 100%. activation, % at 11.4 µM. hit rate 0.083% among 340,000. P00514+P68181;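 active = percent activation above the mean of all tested compounds plus 3 SD, cut at about 19% in these data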;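 also: higher means more PKAc released from R1A so a rise in polarization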
Neddyl inh conf – confirmation of human cullin neddylation inhibitors; calls only at 25 µM; AID 652217; hit rate 13% among 1,800; TR-FRET cullin neddylation biochemical assay; shares compounds with Neddylation inh; in the data active = inhibition above about 40%;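 also: neddylation substrate is the cullin 1 ring ligase complex with SKP2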
Each line names hits and unclear results; the compound was inactive in the other large screens (follow-up assays come after a bar, where shown).

COc1cc(/C=N/NC(=O)c2nnn(-c3nonc3N)c2C(C)C)ccc1OCc1ccccc1	Neddylation inh 42.6 | Neddyl inh conf inactive
COC(=O)c1ccc(C(=S)NCC2(N(C)C)CCCCC2)cc1	none
CNc1cncc(C(=O)O)c1	Neddylation inh 40.2
CC(=O)CCC(=O)N1CCC(n2nccc2NC(=O)c2ccccc2C)CC1	none
Cc1ccc2nc(C(C)(C)C)c(Cc3cccc(F)c3)n2c1	Neddylation inh 40.0 (no result: PKA-R2B act, PKA-R1A act) | Neddyl inh conf inactive
Nc1nonc1-n1nnc(C(=O)N/N=C/c2ccc3c(c2)OCO3)c1CSc1ccccc1	Neddylation inh 42.1 | Neddyl inh conf inactive
COCc1cc(CN2CCCC2)c(O)c2ncccc12	none
COc1ccc(Cn2nnnc2C(c2cccs2)N2CCN(c3ccccc3)CC2)cc1 (stereo not drawn)	none
Cc1ccc(NC(=S)N(CCN2CCCCC2)Cc2ccco2)cc1Cl	none
CCOCCCNc1c2c(nc3cc(-c4ccc(F)cc4)nn13)CCC2	none
Cc1nc(CCNS(=O)(=O)c2cccnc2)cs1	none
COc1ccc2oc3cc(C)[n+]([O-])c(-c4ccc(Cl)cc4)c3c2c1	Neddylation inh 41.8 | Neddyl inh conf inactive
CCSc1nnc(NC(=O)c2cccc(S(=O)(=O)N(C)c3ccc(C)cc3)c2)s1	Neddylation inh 44.4 | Neddyl inh conf inactive
COc1ccc(NC(=S)N/N=C2\CC(C)(C)Oc3ccc(O)cc32)cc1	Neddylation inh 40.8 | Neddyl inh conf inactive
N#Cc1nc(-c2ccccc2)oc1N1CCN(C(=O)c2ccco2)CC1	Neddylation inh 41.8 | Neddyl inh conf inactive
Cc1cccn2c(=O)c3cc(C(=O)N4CCN(Cc5ccccc5)CC4)sc3nc12	Neddylation inh 65 | Neddyl inh conf active
Cc1cc(C)c(NC(=O)CNC(=O)c2ccccc2OCc2c(C)noc2C)c(C)c1	none
O=C(CSc1nc(CCC2CCCC2)nc2ccccc12)NCc1ccc2c(c1)OCO2	none
C=CCOC(=O)C(C#N)c1nc2ccccc2nc1N1CCN(Cc2ccccc2)CC1 (stereo not drawn)	none
Cc1c(Cl)c(=O)n2c(=O)c(Cl)c(C)n12	none (not shown: Neddylation inh)
c1ccc2c(c1)[nH]c1c3ccccc3sc21	none
CC(=O)c1ccc(NC(=O)CC23CC4CC(C2)CC(n2nnc(C)n2)(C4)C3)cc1	none
Cc1ccc(NS(=O)(=O)c2cccs2)nc1	Neddylation inh 41 | Neddyl inh conf inactive
CN(c1ccccc1)S(=O)(=O)c1cccc(NC(=O)C2=NN(c3ccccc3)C(=O)CC2)c1	Neddylation inh 45.3 | Neddyl inh conf inactive
COC(=O)C1CCc2c(ccc3c2CCCC3)C1=O (stereo not drawn)	none
CN(C(=O)c1cccc(NC(=O)Cc2ccc(NC(=O)C3CCN(C(=O)CCc4ccccc4)CC3)cc2)c1)C1CCC1	none
N#Cc1nc(-c2ccco2)oc1N1CCCC1	none (not shown: Neddylation inh)
O=S(=O)(Nc1ccc(-c2nc3ccccc3o2)cc1)c1ccccc1	Neddylation inh 43
O=C(CSc1nnc2ccc(-c3ccc(F)cc3)nn12)NCC1CCCO1 (stereo not drawn)	Neddylation inh 40
O=C(Nc1cccc(-c2cn3ccccc3n2)c1)c1cccc(Cl)c1	Neddylation inh 41.4
CCC(=O)Nc1c(-c2ccc(C)cc2)nc2ccc(C)cn12	Neddylation inh 47 | Neddyl inh conf inactive
COC(=O)C1=C(C)NC2=C(C(=O)CCC2)C1c1ccc(-c2ccsc2C(=O)OC)o1 (stereo not drawn)	Neddylation inh 38.4
O=C(O)C(CCC(C(=O)O)c1ccccc1)c1ccccc1 (stereo not drawn)	none
COc1ccccc1NC(=S)N/N=C1\CC(C)(C)Oc2ccc(O)cc21	Neddylation inh 39.6 | Neddyl inh conf inactive
Cc1ccccc1Nc1c(-c2cccnc2)nc2ccccn12	Neddylation inh 39.4 | Neddyl inh conf inactive
CN(C)c1cccc(C(=O)NCCCSc2ccccc2)c1	Neddylation inh 48.8
C[n+]1cccc(C(=O)NNC(=O)C23CC4CC(CC(C4)C2)C3)c1	none
CCN1CCCC1CNC(=O)c1cc2cc(F)ccc2[nH]1 (stereo not drawn)	Neddylation inh 45
COc1cc2cc(-c3ccc(OC)c(OC)c3C)nc(N)c2cc1OC	Neddylation inh 38 (no result: PKA-R2B act, PKA-R1A act) | Neddyl inh conf inactive
CC(C)(C)C1c2[nH]c3ccccc3c2CCN1Cc1cccc(OCCO)c1 (stereo not drawn)	Neddylation inh 52.1 | Neddyl inh conf inactive
